Test results taken from the supplement of paper PMC8728848.
The full list was thinned out, with the strongest signals kept by preference.

Key:
Experiment in all cases: glycan array binding signal (z-score within array); higher = stronger binding
Settings in all cases: glycan notation: IUPAC condensed, linker removed
Gal(b1-6)Gal = biological target: Gal(b1-6)Gal
In short: (§1)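 Arrays were curated from the Consortium for Functional Glycomics database, 3228 in total, and kept only where the protein sequence was available. Binding is expressed as a within-array Z-score. This score was averaged across arrays of the same protein sequence at different concentrations or buffers and across linkers, and negative values can be read as non-binding.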

Gal3S6S(b1-4)GlcNAc = biological target: Gal3S6S(b1-4)GlcNAc
In short: as §1

Gal3S6S(b1-4)GlcNAc6S = biological target: Gal3S6S(b1-4)GlcNAc6S
In short: as §1

Gal4S6S(b1-4)GlcNAc = biological target: Gal4S6S(b1-4)GlcNAc
In short: as §1

Gal6S(b1-4)Glc = biological target: Gal6S(b1-4)Glc
In short: as §1

[1] = biological target: GlcA3S(b1-3)Gal(b1-4)GlcNAc(b1-2)Man
In short: as §1

[2] = biological target: GlcNAc(a1-4)Gal(b1-4)GlcNAc(b1-3)Gal(b1-4)GlcNAc
In short: as §1

[3] = biological target: GlcNAc(b1-2)[GlcNAc(b1-4)]Man(a1-3)[GlcNAc(b1-2)Man(a1-6)]Man(b1-4)GlcNAc(b1-4)GlcNAc
In short: as §1

[4] = biological target: GlcNAc(b1-3)Gal(b1-4)GlcNAc(b1-3)Gal(b1-4)GlcNAc(b1-3)Gal(b1-4)GlcNAc(b1-3)Gal(b1-4)GlcNAc(b1-2)[GlcNAc(b1-3)Gal(b1-4)GlcNAc(b1-3)Gal(b1-4)GlcNAc(b1-3)Gal(b1-4)GlcNAc(b1-3)Gal(b1-4)GlcNAc(b1-6)]Man(a1-6)[GlcNAc(b1-3)Gal(b1-4)GlcNAc(b1-3)Gal(b1-4)GlcNAc(b1-3)Gal(b1-4)GlcNAc(b1-3)Gal(b1-4)GlcNAc(b1-2)Man(a1-3)]Man(b1-4)GlcNAc(b1-4)[Fuc(a1-6)]GlcNAc
In short: as §1

[5] = biological target: GlcNAc(b1-3)[GlcNAc(b1-6)]Gal(b1-4)GlcNAc
In short: as §1

[6] = biological target: Man(a1-2)Man(a1-2)Man(a1-3)Man
In short: as §1

[7] = biological target: Man(a1-3)[Man(a1-6)]Man(b1-4)GlcNAc(b1-4)[Fuc(a1-6)]GlcNAc
In short: as §1

[8] = biological target: Neu5Ac(a2-3)Gal(b1-3)GalNAc(b1-4)[Neu5Ac(a2-3)]Gal(b1-4)Glc
In short: as §1

[9] = biological target: Neu5Ac(a2-3)Gal(b1-3)GlcNAc(b1-6)GalNAc
In short: as §1

[10] = biological target: Neu5Ac(a2-3)Gal(b1-3)[Fuc(a1-4)]GlcNAc(b1-3)Gal(b1-4)[Fuc(a1-3)]GlcNAc
In short: as §1

[11] = biological target: Neu5Ac(a2-3)Gal(b1-3)]Neu5Ac(a2-3)Gal(b1-4)]GlcNAc
In short: as §1

[12] = biological target: Neu5Ac(a2-3)Gal(b1-4)GlcNAc(b1-2)Man(a1-3)[GlcNAc(b1-4)][Neu5Ac(a2-3)Gal(b1-4)GlcNAc(b1-2)Man(a1-6)]Man(b1-4)GlcNAc(b1-4)GlcNAc
In short: as §1

[13] = biological target: Neu5Ac(a2-3)Gal(b1-4)GlcNAc(b1-2)Man(a1-3)[Neu5Ac(a2-3)Gal(b1-4)GlcNAc(b1-2)Man(a1-6)]Man(b1-4)GlcNAc(b1-4)GlcNAc
In short: as §1

[14] = biological target: Neu5Ac(a2-3)Gal(b1-4)GlcNAc(b1-3)Gal(b1-4)GlcNAc(b1-3)Gal(b1-4)GlcNAc(b1-2)Man(a1-3)[Neu5Ac(a2-3)Gal(b1-4)GlcNAc(b1-3)Gal(b1-4)GlcNAc(b1-3)Gal(b1-4)GlcNAc(b1-2)Man(a1-6)]GalNAc
In short: as §1

[15] = biological target: Neu5Ac(a2-3)Gal(b1-4)GlcNAc6S
In short: as §1

[16] = biological target: Neu5Ac(a2-3)Gal(b1-4)[Fuc(a1-3)]GlcNAc(b1-3)GalNAc
In short: as §1

[17] = biological target: Neu5Ac(a2-6)Gal(b1-4)GlcNAc(b1-2)Man(a1-6)[Man(a1-3)]Man(b1-4)GlcNAc(b1-4)GlcNAc
In short: as §1

[18] = biological target: Neu5Ac(a2-6)Gal(b1-4)GlcNAc(b1-2)[Neu5Ac(a2-6)Gal(b1-4)GlcNAc(b1-6)]Man(a1-6)[Neu5Ac(a2-6)Gal(b1-4)GlcNAc(b1-2)Man(a1-3)][GlcNAc(b1-4)]Man(b1-4)GlcNAc(b1-4)GlcNAc
In short: as §1

[19] = biological target: Neu5Ac(a2-6)Gal(b1-4)GlcNAc(b1-3)Gal(b1-4)GlcNAc(b1-3)Gal(b1-4)GlcNAc(b1-2)Man(a1-3)[Neu5Ac(a2-6)Gal(b1-4)GlcNAc(b1-3)Gal(b1-4)GlcNAc(b1-3)Gal(b1-4)GlcNAc(b1-2)Man(a1-6)]GalNAc
In short: as §1

Neu5Ac(a2-6)GalNAc = biological target: Neu5Ac(a2-6)GalNAc
In short: as §1

[20] = biological target: Neu5Ac(a2-8)Neu5Ac(a2-3)[GalNAc(b1-4)]Gal(b1-4)Glc
In short: as §1

[21] = biological target: Neu5Gc(a2-3)Gal(b1-4)GlcNAc
In short: as §1

[22] = biological target: Neu5Gc(a2-3)Gal(b1-4)[Fuc(a1-3)]GlcNAc
In short: as §1

[23] = biological target: Neu5Gc(b2-6)Gal(b1-4)GlcNAc
In short: as §1

B1: MtEccB1 (Mycobacterium tuberculosis H37Rv), O69734 (protein)
chain: MGLRLTTKVQVSGWRFLLRRLEHAIVRRDTRMFDDPLQFYSRSIALGIVVAVLILAGAALLAYFKPQGKLGGTSLFTDRATNQLYVLLSGQLHPVYNLTSARLVLGNPANPATVKSSELSKLPMGQTVGIPGAPYATPVSAGSTSIWTLCDTVARADSTSPVVQTAVIAMPLEIDASIDPLQSHEAVLVSYQGETWIVTTKGRHAIDLTDRALTSSMGIPVTARPTPISEGMFNALPDMGPWQLPPIPAAGAPNSLGLPDDLVIGSVFQIHTDKGPQYYVVLPDGIAQVNATTAAALRATQAHGLVAPPAMVPSLVVRIAERVYPSPLPDEPLKIVSRPQDPALCWSWQRSAGDQSPQSTVLSGRHLPISPSAMNMGIKQIHGTATVYLDGGKFVALQSPDPRYTESMYYIDPQGVRYGVPNAETAKSLGLSSPQNAPWEIVRLLVDGPVLSKDAALLEHDTLPADPSPRKVPAGASGAP
- glycan array binding signal (z-score) (Gal(b1-6)Gal): -0.836
- glycan array binding signal (z-score) (Gal3S6S(b1-4)GlcNAc): 0.192
- glycan array binding signal (z-score) (Gal3S6S(b1-4)GlcNAc6S): 3.9
- glycan array binding signal (z-score) (Gal4S6S(b1-4)GlcNAc): 3.03
- glycan array binding signal (z-score) (Gal6S(b1-4)Glc): 0.586
- glycan array binding signal (z-score) [1]: -1.14
- glycan array binding signal (z-score) [2]: 0.812
- glycan array binding signal (z-score) [3]: -0.488
- glycan array binding signal (z-score) [4]: 3.92
- glycan array binding signal (z-score) [5]: -0.11
- glycan array binding signal (z-score) [6]: -1.02
- glycan array binding signal (z-score) [7]: 0.339
- glycan array binding signal (z-score) [8]: 3.37
- glycan array binding signal (z-score) [9]: -0.342
- glycan array binding signal (z-score) [10]: 0.263
- glycan array binding signal (z-score) [11]: 0.038
- glycan array binding signal (z-score) [12]: 4.06
- glycan array binding signal (z-score) [13]: -1.57
- glycan array binding signal (z-score) [14]: 2.66
- glycan array binding signal (z-score) [15]: 1.54
- glycan array binding signal (z-score) [16]: 0.588
- glycan array binding signal (z-score) [17]: 0.711
- glycan array binding signal (z-score) [18]: -0.566
- glycan array binding signal (z-score) [19]: 2.47
- glycan array binding signal (z-score) (Neu5Ac(a2-6)GalNAc): -0.143
- glycan array binding signal (z-score) [20]: 0.156
- glycan array binding signal (z-score) [21]: -0.509
- glycan array binding signal (z-score) [22]: 0.844
- glycan array binding signal (z-score) [23]: -0.779
